About 83,000 compounds went through this panel and 20% of them were active in at least one assay; those are over-represented in the sample as a whole.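 Cells were grown in 96-well plates and exposed to the test compound at a single concentration for 48 hours; results are reported as percent growth, with values below 10 considered active.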 A number with no mark means an inactive call. Active and inactive are the calls of the source.
Legend:
Assay in all cases: NCI-60 one-dose screen, 48 h (100 = growth as untreated, 0 = no growth, -100 = all killed)
[1] = system: DU-145 prostate; conditions: 10 µM unless noted
[2] = system: K-562 leukemia; conditions: 10 µM unless noted
[3] = system: MALME-3M melanoma; conditions: 10 µM unless noted
[4] = system: MDA-MB-231 breast; conditions: 10 µM unless noted
[5] = system: RXF 393 renal; conditions: 10 µM unless noted
[6] = system: SF-268 CNS; conditions: 10 µM unless noted
[7] = system: SF-295 CNS; conditions: 10 µM unless noted
[8] = system: SF-539 CNS; conditions: 10 µM unless noted
[9] = system: UACC-257 melanoma; conditions: 10 µM
[10] = system: M14 melanoma; conditions: 10 µM unless noted
[11] = system: HCT-15 colon; conditions: 10 µM unless noted
[12] = system: HT29 colon; conditions: 10 µM unless noted
[13] = system: SNB-75 CNS; conditions: 10 µM unless noted
[14] = system: SNB-19 CNS; conditions: 10 µM unless noted
[15] = system: U251 CNS; conditions: 10 µM unless noted
[16] = system: PC-3 prostate; conditions: 10 µM unless noted
[17] = system: SK-MEL-5 melanoma; conditions: 10 µM unless noted
[18] = system: UACC-62 melanoma; conditions: 10 µM unless noted
[19] = system: LOX IMVI melanoma; conditions: 10 µM unless noted
[20] = system: SK-MEL-28 melanoma; conditions: 10 µM unless noted

| SMILES | growth [1] | growth [2] | growth [3] | growth [4] | growth [5] | growth [6] | growth [7] | growth [8] | growth [9] | growth [10] | growth [11] | growth [12] | growth [13] | growth [14] | growth [15] | growth [16] | growth [17] | growth [18] | growth [19] | growth [20] |
| --- | --- | --- | --- | --- | --- | --- | --- | --- | --- | --- | --- | --- | --- | --- | --- | --- | --- | --- | --- | --- |
| Cc1ccc(Cc2cnc(NC(=O)/C(C#N)=C/c3ccc(-c4ccc(Cl)cc4)o3)s2)cc1 | 84% | 88.7% | 98.8% | 97.4% | 61% | 95.3% | 102% | 98.4% | 100% | 95.9% | 93.3% | 97.1% | 94.9% | 106% | 102% | 87.6% | 92.4% | 95.4% | 81.3% | 103% |
| NC(=O)C(=Cc1ccc(Cl)cc1)C(N)=O | 39.7% | 31.8% | 82% | 80.3% | 62.9% | 84.8% | 71.9% | 55.6% | 68.3% | 70.3% | 36.6% | 77.4% | 62.4% | 77.9% | 68.7% | 70.4% | 95.4% | 85.3% | 57.4% | 70% |
| Cc1cn(-c2cc(NC(=O)c3cncc(C#Cc4cnc5ccc(O[C@@H]6CCOC6)nn45)c3)cc(C(F)(F)F)c2)cn1 | -86.5% (active) | -17.6% (active) | -83% (active) | -35.5% (active) | -91.5% (active) | -42.1% (active) | -21.7% (active) | -90.5% (active) | -19% (active) | -96.2% (active) | -31.2% (active) | -14% (active) | -63.3% (active) | -7.45% (active) | -96.6% (active) | -0.613% (active) | -98.4% (active) | -51.7% (active) | -75.7% (active) | -46.9% (active) |
| O=C(NNc1nc2cc(F)cc(F)c2n2cccc12)c1ncccn1 | 20.6% | 17.8% | 25.9% | 34.9% | 33% | 13.6% | 12.6% | -0.152% (active) | 12.9% | -18.1% (active) | 26.2% | 25.4% | -7.95% (active) | 20% | 14.4% | 31.6% | -40.9% (active) | 2.21% (active) | 5.13% (active) | 22.8% |
| CCOC(=O)/C(F)=C/C1CC1CCc1cccc(C(F)(F)F)c1 (stereo not given) | 110% | 111% | 106% | 107% | 129% | 105% | 99.6% | 99.4% | 111% | 98.9% | 101% | 107% | 102% | 97.1% | 113% | 105% | 100% | 96.5% | 102% | 98.8% |
| Cc1cnc2nc(NN)[nH]n12 | 109% | 103% | 102% | 106% | 119% | 99.8% | 95.2% | 100% | 101% | 101% | 101% | 103% | 95.6% | 95.3% | 101% | 98.3% | 99.8% | 95.6% | 87.5% | 108% |
| c1ccc(-c2n(Cc3ccc4ccccc4c3)c3c4ccccc4c4ccccc4c3[n+]2Cc2ccc3ccccc3c2)cc1 | -94.4% (active) | -45% (active) | -81.4% (active) | -79% (active) | -83.2% (active) | -63.6% (active) | -87.1% (active) | -81.8% (active) | -38.2% (active) | -64.6% (active) | -76.7% (active) | -67.2% (active) | -54.3% (active) | -88.5% (active) | -78.7% (active) | -78.6% (active) | -98.5% (active) | -87.6% (active) | -86.2% (active) | -87.3% (active) |
| COc1ccc(NS(=O)(=O)c2ccc(-c3cnc(C4CC4)o3)cc2)cc1Cl | 24.1% | 10.1% | 50% | 41.9% | 0.101% (active) | 66.1% | 10.6% | 13.3% | 66.9% | 21.1% | 29.3% | 10.6% | -2.75% (active) | 43.8% | 36% | 25.2% | 18.1% | 34.1% | 39.5% | 66.9% |
